A selection: hits, their analogues and other compounds. The true share with any hit is near 2.9%.
HIF-2a block: HIF-2a reporter inhibitors, primary screen, luminescence, 786-0 RCC cells; 786-0 RCC cells HIF-2a reporter, luciferase luminescence, overnight; inhibition, % at 18.8 µM; 360,000 compounds, 0.72% hits;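 active = inhibition of the luminescence signal of 40% or more relative to plate controls, in a single-dose primary screen at 18.75 µM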
LMP1 NFkB inh: EBV LMP1-driven NF-kappaB luciferase reporter inhibitors, primary screen, cell-based, luminescence, single point; LMP1-induced NF-kappaB luciferase reporter cells; inhibition, % at 12.5 µM; 350,000 compounds, 0.69% hits; AID 504558, 2011; in the data active = inhibition above about 41%
KKLEB cytotox: cytotoxicity in KKLEB CF airway cells, primary screen, cytotoxicity control for CF NF-kB inhibitor project, cell-based, uHTS, fluorescence assay plates | KKLEB CF airway cells viability, ATPlite luminescence, overnight; stronger effect = lower value; cells stimulated with P. aeruginosa culture filtrate | activity change (cytotoxicity), % at 5 µM | 360,000 compounds, 0.36% hits;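 active = corrected activity change at or below -50% at 5 µM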
CF NFkB block: inhibitors of PAF-induced NF-kB signaling, primary screen, cell-based, GFP fluorescence, uHTS; KKLEB NF-kB-GFP reporter, GFP fluorescence overnight; inhibition, % at 5 µM; 360,000 compounds, 0.86% hits;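 active = at least 50% inhibition at 5 µM, scaled per plate between neutral and stimulator controls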;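 note: PAF is a Pseudomonas aeruginosa culture filtrate used as stimulus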
Peg3 promoter: Peg3 promoter-driven luciferase inhibitors, primary screen, cell-based, HeLa, luciferase luminescence; HeLa PEG-Prom luciferase reporter, overnight; 360,000 compounds, 1.7% hits; inhibition, % at 20 µM;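 active = inhibition of at least 50% at 20 µM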
Shn3 3UTR inh: reduction of Shn3 3'UTR firefly luciferase signal, primary screen, Schnurri-3 inhibitor project, cell-based, Clone20 osteoblasts, set 2. Clone20 osteoblast Shn3 3'UTR firefly luciferase, 24 h. inhibition, % at 12.5 µM. 360,000 compounds, 0.52% hits. AID 588674, 2011;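 active = mean inhibition of at least 75% with every replicate also reaching 75%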
A number is an active result; i = inactive.

SMILES | HIF-2a block | LMP1 NFkB inh | KKLEB cytotox | CF NFkB block | Peg3 promoter | Shn3 3UTR inh
O=C(c1noc2c1CSc1ccccc1-2)N1CCN(c2ccc(Cl)cc2)CC1 | i | 68 | i | i | i | i
Cc1cc(C)nc(SCC(=O)NN=C2CCCC2)n1 | i | i | i | i | i | i
O=C1NC[C@H](c2ccccc2)OC(=O)[C@@H](Cc2ccc(F)cc2)C/C=C\C[C@H]1CC(=O)N(CCO)Cc1ccccc1 | i | i | -53.1 | 84.4 | 68.3 | i
CC1(OC(=O)CCc2ccccc2)C(=O)C=C2C=C(c3ccc(C#N)cc3)N(C3CCCC3)C=C2C1=O (stereo unspecified) | i | i | i | i | i | i
O=C(O)c1ccccc1Nc1cccc(C(F)(F)F)c1 | i | i | -59 | i | i | i
COc1ccc(C(=O)NCCCNC(=O)c2cc3ccccc3[nH]2)cc1OC | i | 75 | i | i | i | i
CCc1ccc2c(c1)C(=O)C(=O)N2CCS(=O)(=O)c1ccccc1 | i | i | i | i | i | i
N/C(CN1CCCCC1)=N\S(=O)(=O)c1cc(Cl)cc(Cl)c1 | i | i | i | i | i | i
CCN(CC)CCCNc1ncnc2scc(-c3ccc(F)cc3)c12 | i | i | i | i | i | i

Assay outcomes: PubChem BioAssay, several laboratories
